This note sets out measurements from ChEMBL document CHEMBL3433997, “St. Jude Leishmania screening dataset” (2016).

The inhibition is the relative decrease from the control value, in per cent.

Chain of Solute carrier family 2, facilitated glucose transporter member 1 (Homo sapiens) (P11166 whole entry): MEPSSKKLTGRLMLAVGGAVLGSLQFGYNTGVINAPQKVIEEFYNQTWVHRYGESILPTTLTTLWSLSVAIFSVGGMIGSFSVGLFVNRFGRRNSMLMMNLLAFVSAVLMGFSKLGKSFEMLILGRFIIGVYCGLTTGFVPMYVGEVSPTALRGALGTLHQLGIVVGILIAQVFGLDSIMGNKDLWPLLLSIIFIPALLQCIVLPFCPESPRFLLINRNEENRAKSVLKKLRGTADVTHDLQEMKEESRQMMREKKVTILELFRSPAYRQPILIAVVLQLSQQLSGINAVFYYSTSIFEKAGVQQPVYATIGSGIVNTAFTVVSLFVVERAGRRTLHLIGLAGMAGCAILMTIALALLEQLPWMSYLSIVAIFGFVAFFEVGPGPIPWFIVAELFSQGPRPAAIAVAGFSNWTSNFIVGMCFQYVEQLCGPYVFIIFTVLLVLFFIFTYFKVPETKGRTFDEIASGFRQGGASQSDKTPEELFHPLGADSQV

This experiment addresses Solute carrier family 2, facilitated glucose transporter member 1 (Homo sapiens) (UniProt P11166). Description: ST_JUDE_LEISH: Cytotoxicity at 2uM final concentration against transgenic Leishmania Mexicana promastigotes LmGLUT1 that are glucose transport deficient and complemented with the human glucose transporter GLUT1. Activity is measured by DNA content using SYBR green in vitro. Format: functional.
For `CCN(CC)/C(=N/C(=N)Nc1ccc(C)cc1)NCCCCCCN/C(=N\C(=N)Nc1ccc(C)cc1)N(CC)CC`, the inhibition is 7.79%.

As for `COc1c(C2CCN(CCCCNC(=O)C=Cc3cc4cc(Cl)ccc4o3)CC2)ccc2c1CCCC2`, the inhibition is 2.11%.

For `OC(COCc1ccc(-c2ccccc2)cc1)CN1CCCCC1` (stereo not given), the inhibition amounted to 2.72%.

As to `COc1cccc(-c2nn(C)c3sc(C(=O)NCCN(C)Cc4ccccc4)cc23)c1`, the inhibition turned out to be 2.97%.

In the case of `Cc1nc2ccc(NC(=O)c3cc(S(=O)(=O)N(C)C)ccc3Cl)cc2s1`, the inhibition was found to be 10.4%.

In the case of `O=C(Nc1cccc(-c2ccc(-c3nc4cc(C(F)(F)F)ccc4[nH]3)s2)c1)c1ccncc1`, the inhibition worked out at 8.37%.

Turning to `CCCCOc1cc(CNCCCCCCNCc2cc(OCCCC)cc3ccccc23)c2ccccc2c1`, the inhibition was 4.98%.

Consider `Oc1ccc2[nH]c(-c3cccc(F)c3)nc2c1CNCc1ccccc1`, for which the inhibition came out at 9.11%.

For `CCCCN1Cc2c(n(CC(=O)Nc3ccccc3)c3cc(-c4ccccc4)nn3c2=O)C1=O`, the inhibition was found to be 1.25%.

On to `CC(C)(C)OC(=O)Cn1cnc2cc(NC(=O)c3cc([N+](=O)[O-])cc([N+](=O)[O-])c3)ccc21`, for which the inhibition is 3.13%.

In the case of `CN(C)CCCNCCS(=O)(=O)c1cccc(Nc2ccc(-c3cccc(N(C)C)c3)cn2)c1`, the inhibition came out at 1.72%.

Turning to `CN(C)C(=S)N/N=C1/C(=O)Nc2ccc(OC(F)(F)F)cc21`, the inhibition was determined as 1.94%.

Regarding `COc1cccc(O)c1CN1CCC2(CCCN(Cc3ccc(F)cc3)C2)C1` (stereo not given), the inhibition stood at 1.04%.

For the molecule `Cc1cc2nc(-c3cccc(C(=O)NC4CCN(Cc5ccccc5)CC4)c3)[nH]c2cc1C`, the inhibition came out at 1.16%.

As for `c1ccn2c(-c3ncnc(NCc4ccc5c(c4)CCO5)n3)cnc2c1`, the inhibition worked out at 1%.

Consider `O=C(CCC1CCCC1)N(Cc1ccc(-c2ccc(CNCCc3ccccc3)cc2)cc1)C1CCCNC1` (stereo not given), for which the inhibition was -0.19%.

For `CCc1cn2c3c(cc(C(=O)N[C@@H](Cc4ccccc4)[C@H](O)CNCCOC)cc13)N(C)S(=O)(=O)CC2`, the inhibition was determined as 5.11%.

As to `O=C(NCCCCN1CCC(c2cccc3ccccc23)CC1)c1ccc(-c2ccc(C(F)(F)F)cn2)cc1`, the inhibition is 2.62%.

As for `O=C(Nc1ccc(Cn2ncc(N3CCCNCC3)c(Cl)c2=O)cc1)Nc1cc(Cl)cc(Cl)c1`, the inhibition was 2.15%.

Consider `CCNC[C@H]1CCCN1CCOc1ccc(-n2cnc3cc(-c4ccc(Cl)cc4)sc3c2=O)cc1OC`, for which the inhibition was -0.44%.

`COc1ccc(CN2CCCC(N3CC4(OC3=O)c3ccccc3-c3ccccc34)C2)c(O)c1` (stereo not given): the inhibition worked out at 5.47%.

On to `COc1cc2nccc(Nc3cc(C)cc(O)c3)c2cc1OC`, for which the inhibition amounted to 2.64%.

For the molecule `COc1ccc2nccc(N3CCC(CCNCc4ccc5c(n4)NC(=O)CO5)CC3)c2c1`, the inhibition was 1.72%.

Take `COc1ccc2ccccc2c1CCCCN1CCN(CC(c2ccc(F)cc2)N2CCC2)CC1` (stereo not given): the inhibition stood at 4.25%.

With `C(=NNc1nc2ccccc2[nH]1)c1ccccc1OCc1ccccc1`, the inhibition was 4.25%.

On to `N#Cc1ccc(-c2ccc(C(=O)NCCCCN3CCC(n4cnc5ccccc54)CC3)cc2)cc1`, for which the inhibition was found to be 3.46%.

Consider `CCc1cn2c3c(cc(C(=O)N[C@@H](Cc4cc(F)cc(F)c4)[C@H](O)CNC4CCOCC4)cc13)N(C)S(=O)(=O)CC2`, for which the inhibition is 0.86%.

Regarding `O=C(Nc1ccc(Cl)c(Cl)c1)N1CCC(CNCc2cccc([N+](=O)[O-])c2)CC1`, the inhibition came out at 3.92%.

`Cc1sc2nc(CSc3ccccc3)nc(N3CCN(CC(=O)NC4CC4)CC3)c2c1C`: the inhibition was -0.96%.

Turning to `O=C(Nc1cccc(CCNCc2ccccc2)c1)Nc1cccc2ccccc12`, the inhibition is 10.3%.

In the case of `Cc1cc([N+](=O)[O-])ccc1N1CCN(CCCCNC(=O)c2ccc(NC(=O)c3ccc(Cl)cc3)cc2)CC1`, the inhibition worked out at 4.75%.

Turning to `CC(C)CNCc1ccc(-c2cccc(CN(CCN(C)C)C(=O)CCC3CCCC3)c2)cc1`, the inhibition is 30%.

For the molecule `c1ccc(C2CCC(N3CCC(N4CCCC4)CC3)CC2)cc1` (stereo not given), the inhibition was 0.84%.

As for `COC(=O)c1ccc(OCC(O)CO)cc1O` (stereo not given), the inhibition is 0.55%.

As for `O=C(Nc1ccc(OC2CCN(Cc3ccsc3)C2)c(Cl)c1)c1cccs1` (stereo not given), the inhibition turned out to be 2.98%.

On to `Cc1sc(N2CCN(C)CC2)nc1C(=O)Nc1ccc(F)cc1C(F)(F)F`, for which the inhibition amounted to 4.38%.

`CC1(C)NC(N)=NC(=N)N1OCc1ccc2ccccc2c1CON1C(=N)N=C(N)NC1(C)C`: the inhibition is 3.58%.

As to `Cc1cccc2nc(-c3ccc(-c4cccc(NC(=O)Nc5ccccc5)c4)cc3)[nH]c12`, the inhibition came out at 9.16%.

As to `CCOc1cc(C(=O)NCCN(C(C)C)C(C)C)ccc1-c1nc2cc(Cl)ccc2[nH]1`, the inhibition came out at 2.57%.

Consider `O=c1cc(N2CCNCC2)c(Cl)nn1Cc1ccc(NS(=O)(=O)c2ccc(Oc3ccccc3)cc2)cc1`, for which the inhibition turned out to be 1.25%.
